# Test results as given in PubChem BioAssay AID493170 (National Center for Advancing Translational Sciences (NCATS), 2011).
# Records with an inconclusive call do not appear. Entries that show only a call come without a potency. Active and inactive are the calls of the source. Calls come from the whole dose curve; as a rule, active = well fitted inhibition curve with a large enough effect; inconclusive = small, poorly fitted or top-dose-only effect, or effect the other way; inactive = flat fitted curve, though single readings scatter.
# Target: Ubiquitin carboxyl-terminal hydrolase 2 (Homo sapiens) (UniProt O75604)
# Sequence (O75604 whole entry, looked up): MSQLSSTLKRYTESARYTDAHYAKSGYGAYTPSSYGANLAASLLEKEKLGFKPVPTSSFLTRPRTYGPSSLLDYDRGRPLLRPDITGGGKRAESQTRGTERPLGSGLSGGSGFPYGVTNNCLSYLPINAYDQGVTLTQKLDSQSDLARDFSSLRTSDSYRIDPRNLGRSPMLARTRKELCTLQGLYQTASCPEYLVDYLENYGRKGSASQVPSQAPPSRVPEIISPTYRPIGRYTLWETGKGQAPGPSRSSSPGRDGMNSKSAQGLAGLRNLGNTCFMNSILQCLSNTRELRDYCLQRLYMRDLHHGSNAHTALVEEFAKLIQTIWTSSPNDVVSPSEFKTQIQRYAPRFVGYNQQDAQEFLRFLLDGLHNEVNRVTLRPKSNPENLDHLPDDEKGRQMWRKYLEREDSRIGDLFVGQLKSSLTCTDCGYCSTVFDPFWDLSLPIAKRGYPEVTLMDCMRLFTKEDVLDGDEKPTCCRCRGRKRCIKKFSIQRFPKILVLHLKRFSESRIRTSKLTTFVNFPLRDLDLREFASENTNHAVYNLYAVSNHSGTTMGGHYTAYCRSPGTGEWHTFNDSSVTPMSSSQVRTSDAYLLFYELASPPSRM
# Test: Ub-rhodamine 110 based assay for inhibitors Ubiquitin-specific Protease USP2a; note: nearly all actives have a fitted effect of over 50% in size
# Details: USP2a Ub-rhodamine110 cleavage, fluorescence; series mostly up to 38.3 µM
# Outline: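 Kinetic fluorescence (485/531 nm) read each minute over 7 min after adding Ub-Rhod110 (150 nM final) to USP2a (5 nM final). The enzyme had 30 min RT exposure to compounds beforehand in Tris pH 8.0 buffer with CaCl2, CHAPS and beta-ME.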
# Potency is the fitted concentration of half-maximal effect.
row,SMILES,Potency
1,N#Cc1c(SCC(=O)Nc2nc3ccccc3s2)sc2c(O)cc(=O)[nH]c12,8.91 µM (active)
2,COc1ccc(C(=O)C[N+]2(C)CCOCC2)cc1,inactive
3,O=C(CSc1nc2ccccc2s1)NCCCN1CCOCC1,inactive
4,Cc1cccc(Nc2nc(NCc3ccco3)c3ccccc3n2)c1,inactive
5,C#CCOCCOCCOCCNc1nc(N2CCN(C(=O)CCCCCCCCCCNC(=O)[C@H]([C@@H](C)CC)n3cc(CCCCCN)nn3)CC2)nc(N2CCN(C(=O)CCCCCCCCCCNC(=O)[C@H]([C@@H](C)CC)n3cc(CCCCN=C(N)N)nn3)CC2)n1,12.6 µM (active)
6,O=C(Nc1ccccc1)c1cc(Cl)nc2ccccc12,inactive
7,CN1CCN(Cc2c(O)ccc3c(=O)c(Oc4ccccc4Cl)c(C(F)(F)F)oc23)CC1,inactive
8,COc1cc(C(=O)OC2CCCCC2=O)cc(OC)c1C (centres undefined),11.2 µM (active)
9,CCOC(=O)C1CCCN(C(=O)c2cc(-c3ccco3)nc3ccccc23)C1 (centres undefined),4.47 µM (active)
10,Cc1ccc(C=Nc2ccccc2C(N)=O)cc1,inactive
11,Cc1cc(C)n(C(=O)c2cccc(S(=O)(=O)N3CCCC3)c2)n1,inactive
12,CC1(C(=O)O)Sc2[nH]c(=O)sc2C2c3ccccc3OC(=O)C21 (centres undefined),inactive
13,Cc1cc(NC(=O)COC(=O)CCCOc2ccc(Cl)cc2C)no1,inactive
14,O=C(O)CP(=O)(c1ccccc1)c1ccccc1,inactive
15,COC(=O)c1[nH]c(=O)c2ccccc2c1OCc1ccccc1,inactive
16,Cc1cc(N=Nc2ccc(C)c(N=Nc3cc(C)c(N)cc3N)c2)c(N)cc1N,inactive
17,COc1cc(/C=C/c2cc[n+](C)cc2)ccc1OCC(=O)Nc1ccc(Cl)c(Cl)c1,inactive
18,Cc1ccc(C)c(OCC(=O)Nc2cc(NC(=O)COc3cc(C)ccc3C)cc(C(=O)O)c2)c1,11.2 µM (active)
19,COC(=O)c1c(NC(=O)c2cccnc2)sc(C)c1C,inactive
20,CC1Cc2ccccc2N1C(=O)Cn1c(=O)oc2cc(S(=O)(=O)NC3CCCC3)ccc21 (centres undefined),inactive

row,SMILES,Potency
1,Cc1ccc(S(=O)(=O)N2[C@@H](c3ccc(C(C)(C)C)cc3)C(C(=O)O)=CC[C@H]2c2cccc(Cl)c2)cc1,5.62 µM (active)
2,Cc1ccc(NC(=O)CCC(=O)OC(C)C(=O)c2ccccc2)cc1 (centres undefined),inactive
3,O=C(CSCCO)Nc1cccc2ccccc12,inactive
4,CC1CCCCN1CCNC(=O)CC1Oc2ccccc2NC1=O (centres undefined),inactive
5,CC[n+]1c(/C=C/N(C)c2ccccc2)n(-c2ccccc2)c2ccc(-c3nc4ccccc4s3)cc21,inactive
6,CCc1cc2c(=O)c(-n3cnc4ccccc43)coc2cc1O,inactive
7,C#CCOCCOCCOCCNc1nc(N2CCN(C(=O)CCCCCCCCCCNC(=O)[C@@H](CCSC)n3cc(CCO)nn3)CC2)nc(N2CCN(C(=O)CCCCCCCCCCNC(=O)[C@H](CCCN=C(N)N)n3cc(C[C@@H](C)CC)nn3)CC2)n1,10 µM (active)
8,CC1=CC(C)(C)N(C(=O)c2ccccc2)c2ccccc21,inactive
9,CCCCCCCCCCOC(=O)Cn1c(COc2ccccc2)[n+](C)c2ccccc21,inactive
10,Cc1ccc(C(=O)NCCCc2ccccc2)s1,inactive
11,N=c1sccn1CC(=O)Nc1ccc(S(=O)(=O)N2CCOCC2)cc1,inactive
12,COC(=O)c1[nH]c2ccccc2c1NC(=O)CN1CCCc2ccccc21,inactive
13,O=c1oc2ccccc2n1Cn1c(=O)oc2ccccc21,inactive
14,CCn1c(COc2ccc(C)cc2)nnc1SCC(=O)Nc1ccc2c(c1)OCCO2,inactive
15,CCOc1cc(N2CCOCC2)c(OCC)cc1NC(=O)Cc1cn2ccsc2n1,inactive
16,COc1ccc(C2CC(=O)N3CN(c4ccccc4F)CSC3=C2C#N)cc1OC (centres undefined),inactive
17,O=C(Nc1ccc(Oc2ccc(Cl)cc2)cc1)c1ncn[nH]1,inactive
18,COc1ccc(/C=C(\NC(=O)c2ccc(OC)c(OC)c2)C(=O)N2CCN(C)CC2)cc1,inactive
19,CNc1cccccc1=S,10 µM (active)
